Drawing on PubChem BioAssay, this text covers z-score and composite z-score for 13 compounds.

The nature of assay [1]: resazurin metabolic signal in HepG2 cells – cell-based, resazurin fluorescence, 24 h, PK04 Diversity Set, profiling panel (AID 1172). Also: test concentration not given here. As to conditions: HepG2 viability, higher = more signal.
Assay [2] can be described thus: budding yeast growth changes without added modifier – OD600, strain BY4716, 24 h, basal condition, primary screen (AID 1173). Conditions: S. cerevisiae BY4716 growth, OD600, 24 h; higher = more signal, called active from +8 up or from −8 down.
Assay [3] is described as follows: viability profiling in MM1S myeloma cells – cell-based, resazurin fluorescence, basal, 24 h, PK04 Diversity Set, profiling panel (AID 1174).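 Also: MM1S multiple myeloma cell line; test concentration not given here.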 Conditions: higher = more signal, called active from +8 up or from −8 down.
The target in assay [4] is Dihydroorotate dehydrogenase (quinone), mitochondrial (Plasmodium falciparum (isolate 3D7)) (UniProt Q08210). The experiment in a line: inhibition of P. falciparum DHODH – biochemical, C-terminal His tag, absorbance 600 nm, primary screen (AID 1175).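 Also: recombinant parasite enzyme with a five histidine tag at its C terminus; test concentration not given here.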 Conditions: PfDHODH enzyme, DCIP absorbance 600 nm; higher = more signal, called active from +8 up or from −8 down.
Sequence of Dihydroorotate dehydrogenase (quinone), mitochondrial (Plasmodium falciparum (isolate 3D7)) (Q08210 whole entry, looked up): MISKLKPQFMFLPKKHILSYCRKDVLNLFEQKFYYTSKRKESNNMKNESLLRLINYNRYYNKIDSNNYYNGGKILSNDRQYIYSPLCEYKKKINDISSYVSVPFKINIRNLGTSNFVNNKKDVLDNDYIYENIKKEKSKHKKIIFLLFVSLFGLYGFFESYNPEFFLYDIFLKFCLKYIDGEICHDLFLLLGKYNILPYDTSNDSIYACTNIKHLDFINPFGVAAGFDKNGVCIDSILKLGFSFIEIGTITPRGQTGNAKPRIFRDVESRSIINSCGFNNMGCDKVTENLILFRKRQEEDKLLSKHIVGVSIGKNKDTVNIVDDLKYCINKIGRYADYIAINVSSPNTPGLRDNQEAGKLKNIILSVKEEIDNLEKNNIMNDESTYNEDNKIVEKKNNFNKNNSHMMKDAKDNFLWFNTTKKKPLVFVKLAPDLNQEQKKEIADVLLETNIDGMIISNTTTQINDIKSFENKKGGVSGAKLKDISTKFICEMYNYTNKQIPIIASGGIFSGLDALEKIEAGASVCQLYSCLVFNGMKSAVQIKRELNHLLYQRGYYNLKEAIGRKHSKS
Assay [5] in a line: inhibition of PAO1 biofilm formation – strain PAO1, LB-PBS medium, absorbance 600 nm, primary screen (AID 1176). Also: test concentration not given here. As to conditions: P. aeruginosa PAO1 growth/biofilm, A600, 12 h; higher = more signal.
A short description of assay [6]: growth modulation of vineyard yeast isolate – strain RM11-1a, OD600, basal, 24 h, primary screen (AID 1177).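 Also: cultures grown under basal conditions with no added stressor; test concentration not given here.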 As to conditions: S. cerevisiae RM11-1a growth, OD600, 24 h; higher = more signal, called active from +8 up or from −8 down.
Assay [7] in a line: growth of efflux-deficient E. coli DRC39 – strain DRC39, OD650, 24 h, E. coli filamentation inducers, primary screen (AID 1178).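 Also: growth measured as culture turbidity by optical density at 650 nm; test concentration not given here.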 As to conditions: E. coli DRC39 acrAB, higher = more signal, called active from +8 up or from −8 down.
Assay [8] can be described thus: growth of efflux-deficient E. coli DRC39 – strain DRC39, OD650, 48 h, E. coli filamentation inducers, primary screen (AID 1179).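 Also: screen aims at cell division blockers that make cells filament.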 As to conditions: E. coli DRC39 delta-acrAB growth, higher = more signal, called active from +8 up or from −8 down.
Assay [9] in a line: viability profiling in RPMI8226 myeloma cells – cell-based, resazurin fluorescence, basal, 24 h, PK04 Diversity Set, profiling panel (AID 1180).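 Also: RPMI8826 multiple myeloma cell line at 5000 cells per well; test concentration not given here.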 As to conditions: higher = more signal.
The target in assay [10] is E3 ubiquitin-protein ligase XIAP (Homo sapiens) (UniProt P98170). The experiment in a line: small molecules binding XIAP protein – biophysical, small-molecule microarray, fluorescence 635 nm, primary screen (AID 1181).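 Also: score merges 667 nm emission and signal to noise over triplicate slides.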 As to conditions: higher = more signal.
Sequence of E3 ubiquitin-protein ligase XIAP (Homo sapiens) (P98170 whole entry, looked up): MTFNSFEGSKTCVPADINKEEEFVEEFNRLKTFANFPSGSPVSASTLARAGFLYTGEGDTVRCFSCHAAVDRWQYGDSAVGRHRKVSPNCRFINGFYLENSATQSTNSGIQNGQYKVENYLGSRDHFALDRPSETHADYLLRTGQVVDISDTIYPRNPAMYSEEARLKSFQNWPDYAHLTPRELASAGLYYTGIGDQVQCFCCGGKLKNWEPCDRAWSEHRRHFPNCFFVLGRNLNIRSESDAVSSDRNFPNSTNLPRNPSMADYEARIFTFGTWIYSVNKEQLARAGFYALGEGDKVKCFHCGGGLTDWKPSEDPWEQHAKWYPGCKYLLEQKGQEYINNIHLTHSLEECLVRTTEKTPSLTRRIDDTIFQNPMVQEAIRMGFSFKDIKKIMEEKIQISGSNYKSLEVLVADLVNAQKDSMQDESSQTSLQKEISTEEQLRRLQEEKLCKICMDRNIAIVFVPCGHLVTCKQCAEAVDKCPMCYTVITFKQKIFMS

Activity calls are given as the source filed them. Unless noted, no rule for the calls is given here.

On to `COc1ccccc1CN1C(=O)c2ccccc2[C@](Cc2ccccc2I)(C(=O)NCCN2CCOCC2)[C@@H]1c1ccc(CO)cc1`, for which the z-score in assay [1] is -2.07; in assay [2] it was -0.261 (inactive); in [3] it was -0.914 (inactive); in assay [5], 0.817 (inactive); in assay [6] it was -0.897 (inactive); in assay [7], 0.533 (inactive). In addition, the z-score in assay [8] was 0.908 (inactive); in assay [9], -1.66. Besides, the composite z-score in [4] was -1.1 (inactive); in [10], -0.108.
As to `C=CCC(OC(C)=O)[C@@H]1[C@@H](N(Cc2ccc(-c3ccccc3)cc2)C(=O)Cc2ccc(OC)cc2)c2cc(OCCCO)ccc2N1C(=O)c1ccc(-c2ccccc2)cc1` (stereo not given in full), the z-score in assay [1] was 0.192; in assay [2], -1.13 (inactive); in assay [3], 0.833 (inactive); in [5], -0.24 (inactive); in [6], -0.754 (inactive); in assay [7] it was 1.57 (inactive). For the same compound, the z-score in [8] is 0.807 (inactive); in assay [9] it was 0.989. The composite z-score in assay [4] was -0.0887 (inactive); in assay [10], 0.233.
As for `COC(=O)C(CC#Cc1ccc2c(c1)[C@]1(C(=O)N2)[C@H](c2ccc(O)cc2)N2[C@H](c3ccccc3)[C@H](c3ccccc3)OC(=O)[C@H]2[C@@H]1C(N)=O)C(=O)OC`, the z-score in assay [1] was 1.09; in assay [2], -0.773 (inactive); in assay [3], 0.455 (inactive); in assay [5], 1.28 (inactive); in assay [6] it was -0.864 (inactive); in assay [7], 1.68 (inactive). The z-score in assay [8] was 2.08 (inactive); in [9], 1.1. Besides, the composite z-score in [4] was 0.133 (inactive); in assay [10], 0.153.
As to `CN(C)CCCC[C@@H]1NC(=O)[C@H]2C[C@@H](C(=O)NCCCCCCNC(=O)CS)[C@@H](c3ccc(O)cc3)N2C1=O`, the z-score was 0.183 in assay [1]; -0.213 (inactive) in [2]; -0.614 (inactive) in assay [3]; 0.022 (inactive) in assay [5]; -0.48 (inactive) in assay [6]; 0.0961 (inactive) in assay [7]. For the same compound, the z-score in assay [8] was -0.509 (inactive); in [9] it was -0.892. The composite z-score in assay [4] was -0.368 (inactive); in assay [10], -0.0749.
On to `CN(C)C(=O)[C@]1(Cc2ccccc2N=[N+]=[N-])N=C(c2ccc(OCCCO)cc2)O[C@@H]1c1ccccc1CN=[N+]=[N-]`, for which the z-score in assay [1] is 2.37; in assay [2], -1.93 (inactive); in assay [3] it was -1.13 (inactive); in assay [5], -0.165 (inactive); in assay [6], -0.495 (inactive); in assay [7], 0.804 (inactive). Moreover, the z-score in assay [8] was 0.7 (inactive); in [9], -0.997. In addition, the composite z-score in [4] was -0.106 (inactive); in [10], 0.152.
As for `C[C@]12C(=O)N(CCCCCO)[C@@H]3C(=O)N(c4ccc(Cl)cc4)CC=CC31O[C@@H]1/C=C\CCCOC(=O)C12` (stereo not given in full), the z-score was -0.626 in assay [1]; -0.225 (inactive) in [2]; 0.194 (inactive) in assay [3]; -0.677 (inactive) in [5]; -0.605 (inactive) in assay [6]; -0.308 (inactive) in assay [7]. In addition, the z-score in [8] was -0.175 (inactive); in assay [9], -0.135. The composite z-score was -0.841 (inactive) in [4] and 0.234 in [10].
On to `CC1CC/C=C\[C@H]2OC34C=CCN(Cc5ccccc5)C(=O)[C@H]3N(CCO)C(=O)[C@@H]4C2C(=O)O1` (stereo not given in full), for which the z-score in assay [1] is -0.811; in assay [2], -0.73 (inactive); in assay [3] it was 0.32 (inactive); in [5], -0.758 (inactive); in assay [6] it was 0.606 (inactive); in [7] it was 0.98 (inactive). Further, the z-score was 0.566 (inactive) in assay [8] and 0.301 in assay [9]. The composite z-score in [4] was 0.622 (inactive); in [10] it was -0.147.
On to `CN(C)CCCN1C(=O)[C@@]2(Cc3ccccc31)c1ccccc1C(=O)N(Cc1ccccc1)[C@H]2c1ccc(CO)cc1`, for which the z-score in assay [1] was 1.18; in assay [2] it was 0.225 (inactive); in assay [3] it was 1.04 (inactive); in [5] it was 0.587 (inactive); in assay [6] it was -0.549 (inactive); in assay [7], 0.672 (inactive). For the same compound, the z-score in [8] is -0.245 (inactive); in assay [9], 0.246. Also, the composite z-score in assay [4] was -6.03 (inactive); in assay [10], -0.176.
With `COc1ccccc1CN1C(=O)c2ccccc2[C@@]2(Cc3ccccc3N(C3CC3)C2=O)[C@@H]1c1ccc(CO)cc1`, the z-score in assay [1] was 0.409; in [2], 0.162 (inactive); in assay [3] it was -0.319 (inactive); in assay [5], -0.255 (inactive); in assay [6] it was -0.522 (inactive); in assay [7], -0.473 (inactive). Further, the figures for the z-score in [8] and in [9] were -0.694 (inactive) and -0.343, respectively. Moreover, the composite z-score is -6.76 (inactive) in assay [4] and -0.232 in assay [10].
In the case of `Cc1cc(C)c(C(O)C2C=CC3C(=O)N(c4ccccc4)C(=O)C3N2Nc2ccccc2)c(C)c1` (stereo not given), the z-score was -0.156 in [1]; 0.439 (inactive) in assay [2]; -0.307 (inactive) in assay [3]; 1.14 (inactive) in assay [5]; 0.292 (inactive) in assay [6]; -0.297 (inactive) in assay [7]. The z-score in [8] is 0.445 (inactive); in assay [9] it was -0.0598. In addition, the composite z-score in assay [4] is 0.224 (inactive); in assay [10], 0.0542.
Take `CCCC=C(CCC)[C@@H](NC(=O)Cc1ccccc1)c1ccc(C(=O)OC)cc1`: the z-score is -0.704 in assay [1]; 0.951 (inactive) in [2]; -1.14 (inactive) in [3]; 0.964 (inactive) in assay [5]; 1.49 (inactive) in [6]; 0.276 (inactive) in [7]. The z-score in [8] is 0.543 (inactive); in assay [9] it was -0.702. Also, the values for the composite z-score in [4] and in assay [10] were -0.831 (inactive) and 0.11, respectively.
Regarding `CCCC=C(CCC)[C@@H](NS(=O)(=O)c1cccc2cccnc12)c1ccc(C(=O)OC)cc1`, the z-score in assay [1] was 0.582; in assay [2] it was 1.35 (inactive); in assay [3], 0.058 (inactive); in assay [5], 0.371 (inactive); in [6], 1.04 (inactive); in [7], 0.134 (inactive). Further, the z-score in assay [8] was -0.754 (inactive); in [9], 0.0013. Further, the composite z-score in assay [4] is -0.0345 (inactive); in assay [10] it was 0.67.
Regarding `C=CCN1C(=O)[C@@]2(O[C@@H](CCO)[C@H]([Si](C)(C)c3ccc(OC)cc3)[C@H]2C)c2cc(NC(=O)[C@H](C)O)ccc21`, the z-score in assay [1] is -1.15; in assay [2], -2.34 (inactive); in assay [3], -2.15 (inactive); in assay [5], 1.73 (inactive); in assay [6], 2.32 (inactive); in assay [7], 0.895 (inactive). The figures for the z-score in assay [8] and in assay [9] were 0.403 (inactive) and -2.3, respectively. For the same compound, the composite z-score in assay [4] was -0.108 (inactive); in assay [10], 0.555.
